Test results taken from PubChem BioAssay (NCI).
Compounds without any hit were thinned out: in the full panel of roughly 79,000, 15% have a hit. Activity calls are given as the source filed them. No stated cut-off is given here; in the data, active means growth inhibition above about 70%; inactive means the rest.

assay: NCI Yeast Anticancer Drug Screen. Data for the cln2 rad14 strain (AID 165);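 further: 0% = growth equal to vehicle treated cultures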; conditions: S. cerevisiae cln2 rad14 strain, at 50.0 µM, active compounds read high
How it was run: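 Yeast carrying cln2 and rad14 alterations (cell cycle control and DNA damage repair) were exposed to compounds. Growth inhibition was measured against vehicle-treated controls.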

Row | Structure (SMILES) | growth inhibition
1 | O=C(/C=C/C(=O)c1ccccc1)c1ccccc1 | -31.4% (inactive)
2 | CCCCCCCO | 2.25% (inactive)
3 | CCCOC(=O)C(O)c1ccccc1 (configuration not stated) | -24.1% (inactive)
4 | O=C(O)/C=C/c1ccc2c(c1)CCC2 | 23.8% (inactive)
5 | Nc1nc(OCc2ccccc2)c2[nH]cnc2n1 | -29.2% (inactive)
6 | COc1cccc(COC(=O)Nc2ccccc2)c1OC | 21.5% (inactive)
7 | Cc1ccc(C(=O)c2ccccc2)c(C)c1 | -10.4% (inactive)
8 | CCCCC(O)c1ccccc1 (configuration not stated) | -21.8% (inactive)
9 | NC(N)=Nc1cc2ccccc2c2ccccc12 | -14% (inactive)
10 | CCOc1ccc(I)cc1 | 36.8% (inactive)
11 | O=S(=O)(O)c1cc(O)c2c(N=Cc3ccccc3O)c(S(=O)(=O)O)ccc2c1 | -2.45% (inactive)
12 | OCCN1CCOCC1 | 24.9% (inactive)
13 | Cc1cc(N)ccc1-c1ccc(N)cc1C | -39% (inactive)
14 | NCCC(=O)c1ccc(Cl)cc1 | 4.45% (inactive)
15 | Cc1cc(C)c(N)c(S(=O)(=O)O)c1 | -63% (inactive)
16 | c1ccc(Cc2ccccc2)cc1 | 1.5% (inactive)
17 | COC(=O)c1cccnc1 | 7.2% (inactive)
18 | COc1cc(C(=O)NC(=S)Nc2ccc3ccccc3c2)cc(OC)c1OC | -6.15% (inactive)
19 | COC(=O)c1cccc(Br)c1 | -29.5% (inactive)
20 | C=C[Si](OC(C)=O)(OC(C)=O)OC(C)=O | 14.7% (inactive)
21 | CCOC(=O)CSc1c([N+](=O)[O-])ncn1C | 17.3% (inactive)
22 | O=C(NCCNC(=O)c1ccc(Cl)cc1Cl)c1ccc(Cl)cc1Cl | -42.2% (inactive)
